# From PubChem BioAssay (EPA / NIEHS)
# Activity calls are given as the source filed them. Rule for the calls: active = hit-call score of the fitted dose curve at least 0.9, where 1 is the maximum; inactive = score below 0.9.
# Read-out: NAD(P)H dehydrogenase [quinone] 1 (NQO1), NQO1 (gene 1728)
# Assay: LTEA_HepaRG_NQO1: Life Technologies and Expression Analysis (LTEA) Assay for NAD(P)H dehydrogenase [quinone] 1 (NQO1) using HepaRG (AID 2283526)
# Details: mRNA level, 48 h; actives raise or lower the signal
# Experimental: LTEA_HepaRG is a cell based, multiplexed-readout assay that uses HepaRG, a human liver cell line, with measurements taken at 48 hours after chemical dosing on a 96-well plate.LTEA_HepaRG_NQO1 is one of 102 assay component(s) measured in the LTEA HepaRG cell culture assay. It is a marker of Diseases associated with NQO1 include Tardive Dyskinesia and Childhood Leukemia.Data from the assay component LTEA_HepaRG_NQO1 was analyzed into 1 endpoint. This assay endpoint, LTEA_HepaRG_NQO1, was analyzed with bidirectional fitting relative to DMSO as the negative control and baseline of activity. Using a type of inducible reporter, measures of mRNA induction for gain or loss-of-signal activity can be used to understand regulation of transcription factor activity. To generalize the intended target to other relatable targets, this assay endpoint is annotated to the oxidoreductase intended target family, where the subfamily is quinone-acceptor.
# A total of 1060 chemcials from the ToxCast library were tested in eight-point concentration-response experiments. Cell culture and cytotoxicity assays were conducted at Thermo Fisher Scientific's Custom Services facility (Madison, WI). A single lot of human HepaRG cells (Thermo Fisher Scientific, Frederick, MD) was used for the cell culture experiments. 96-well format collagen type I coated plates of human HepaRG cells were prepared using established methods. Briefly, cryopreserved HepaRG cells were thawed, plated at a density of approximately 100,000 cells/well in HepaRG Thaw, Plate, and General Purpose media (HPRG770, Thermo Fisher Scientific), and incubated for 48 hours. 0.5% DMSO was selected as vehicle control to balance the requisite need of DMSO in HepaRG cultures to maintain differentiation (for example, baseline metabolism, proportions of hepatocytes vs. cholangiocytes), while enabling further hepatic receptor pathway activation (for example, PXR and CAR) in response to chemical exposure. 48 hours after plating, the culture medium was replaced with HepaRG Serum-Free Incudtion Media. Cells were exposed to each test chemical in duplicate and maintained in CO2 incubators for another 48 hours. Chemical plates were thawed to room temperature and 200x concentrations of treatment groups were prepared. 8-point conentration-reponse curves were made with the highest exposure at 100 uM, followed by half-log dilutions, all in 0.5% DMSO. Each test plate contained variouse controls, induction positive controls (1mM phenobarbital), cytotoxicity positive controls ([…] aflatoxin B1), vehicle controls (0.5% DMSO), and total lysis controls (0.5% DMSO). Cell morphology images were taken using an Essen IncuCyte FLR automated microscope, with six 96-well plates imaged in about 24 minutes. Images were captured and exported and JPEG files. Spent culture media was transfered to black-well plates for the LDH assay, and remaining media was sorted at -80 C for later use. Cells were treated with RLT buffer and frozen until shipped for gene expression analysis. Total RNA was isolated from the cell suspension in 75 uL of Buffer RLT (Qiagen, Germantown, MD 20874) by Quintiles/Expression Analysis (Durham, NC) using a custom isolation procedure. Total RNA from each plate well was transferred to a preamplification plate. Fluidigm's 96.96 Dynamic ArrayTM (Fluidigm, Amsterdam, the Netherlands) technology was used for gene expression analyses by quantitative reverse transcription polymerase chain reaction (qRT-PCR, performed by Quintiles/Expression Analysis, Durham, NC)89. Standard TaqManTM Assays (Applied Biosystems/ThermoFisher Scientific, Foster City, CA) were used to assess the expression of 93 genes selected based on their selectivity and sensitivity to important hepatic receptors known to be modulated by environmental chemicals; importance in human hepatocyte functionality; and hepatotoxicity. […]
SMILES,outcome,AC50
CO/N=C(/C1=NOCCO1)c1ccccc1Oc1ncnc(Oc2ccccc2Cl)c1F,inactive,–
Cn1c(-c2ccccc2)cc(-c2ccccc2)[n+]1C,inactive,–
COc1ccc(-c2ccccc2)cc1NNC(=O)OC(C)C,inactive,–
O=C1C2CC=CCC2C(=O)N1SC(Cl)(Cl)Cl (stereo not given),inactive,–
COc1cc(OC)nc(NC(=O)NS(=O)(=O)c2ncccc2OCC(F)(F)F)n1,inactive,–
Cc1ccc(N=CN(C)C=Nc2ccc(C)cc2C)c(C)c1,inactive,–
CCNC(=O)NC(=O)C(C#N)=NOC,inactive,–
CC1(C)CCC(=Cc2ccc(Cl)cc2)C1(O)Cn1cncn1 (stereo not given),inactive,–
COC(=O)c1c(C(F)F)nc(C(F)(F)F)c(C2=NCCS2)c1CC(C)C,inactive,–
CCOP(=O)(OCC)Oc1nc(Cl)c(Cl)cc1Cl,inactive,–
COCC(=O)N(c1c(C)cccc1C)C(C)C(=O)OC (stereo not given),inactive,–
Cc1nc(N(C)C)nc(OC(=O)N(C)C)c1C,inactive,–
CCCCC(O)(Cn1cncn1)c1ccc(Cl)cc1Cl (stereo not given),–,50 µM (active)
CCNP(=S)(OC)O/C(C)=C/C(=O)OC(C)C (stereo not given),inactive,–
CC(C)N1C(=O)c2ccccc2NS1(=O)=O,inactive,–
Clc1nc(Cl)nc(Nc2ccccc2Cl)n1,inactive,–
CC(C)N1C(=O)N(c2ccccc2)CSC1=NC(C)(C)C,inactive,–
Nc1cnn(-c2ccccc2)c(=O)c1Cl,inactive,–
CCCCC(C#N)(Cn1cncn1)c1ccc(Cl)cc1 (stereo not given),inactive,–
COCC(C)N(C(=O)CCl)c1c(C)csc1C (stereo not given),inactive,–

SMILES,outcome,AC50
N#Cc1c(Cl)cccc1Cl,inactive,–
COCc1cnc(C2=NC(C)(C(C)C)C(=O)N2)c(C(=O)O)c1 (stereo not given),inactive,–
CCN(CC)c1nc(C)cc(OP(=S)(OC)OC)n1,inactive,–
CNC(=O)Oc1cccc2ccccc12,inactive,–
CCSC(=O)N1CCCCCC1,inactive,–
COc1cc(Cl)c(OC)cc1Cl,inactive,–
N#Cc1c[nH]cc1-c1cccc2c1OC(F)(F)O2,inactive,–
CCOc1nc(F)cc2nc(S(=O)(=O)Nc3c(Cl)cccc3Cl)nn12,inactive,–
CS(=O)(=O)c1cc(C(F)(F)F)ccc1C(=O)c1cnoc1C1CC1,inactive,–
CC(C)Oc1cccc(NC(=O)c2ccccc2C(F)(F)F)c1,inactive,–
CS(=O)(=O)c1ccc(C(=O)C2C(=O)CCCC2=O)c([N+](=O)[O-])c1,inactive,–
CN/C(=N\[N+](=O)[O-])NCc1cnc(Cl)s1,inactive,–
CCOc1cc(C(C)(C)C)ccc1C1COC(c2c(F)cccc2F)=N1 (stereo not given),inactive,–
CC(C)Nc1nc(Cl)nc(NC(C)C)n1,inactive,–
CC(C)C1(C)N=C(c2ncccc2C(=O)O)NC1=O (stereo not given),inactive,–
COC(=O)NS(=O)(=O)c1ccc(N)cc1,inactive,–
Cc1cc(C)nc(Nc2ccccc2)n1,inactive,–
CNC(=O)N(C)c1nnc(C(C)(C)C)s1,inactive,–
CCCC(=NOCC)C1=C(O)CC(CC(C)SCC)CC1=O (stereo not given),inactive,–
CCOP(=S)(OCC)Oc1nc(Cl)n(C(C)C)n1,inactive,–
